# Experimental data: PubChem BioAssay (NCI)
# Compounds without any hit were thinned out: in the full panel of roughly 79,000, 15% have a hit. Values without a mark were called inactive. No stated cut-off is given here; in the data, active means growth inhibition above about 70%; inactive means the rest.
# Assay: NCI Yeast Anticancer Drug Screen. Data for the mec2-1 strain (AID 157)
# Conditions: S. cerevisiae mec2-1 strain, at 50.0 µM, hits give high values
# Method in brief: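 Test agents were screened against the mec2-1 yeast strain, with defined DNA repair or cell cycle alteration. Growth was scored as inhibition against vehicle-only controls.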
row,SMILES,growth inhibition [%]
1,CN1C(=O)C(=O)n2c(cc3ccccc32)C1=O,6.15
2,CSSC(SC)SC,-7.85
3,CC(C)=C(CSC#N)S(=O)(=O)c1ccc(C)cc1,14.2
4,S=C(c1ccccc1Cl)N1CCOCC1,-22.2
5,CCN(CC)c1ccccc1-c1ccccc1,20.1
6,CC(=O)Nc1ccc(/C=N/NC(N)=O)cc1,11.6
7,O=C1CC2C(=O)N(Cc3ccccc3)C1C=C2S(=O)(=O)c1ccccc1 (stereo not given),21.6
8,CC/C(C)=C1/CC(C)(C)N=C1C,-43.5
9,O=C1c2cccc3cc([N+](=O)[O-])cc(c23)C(=O)N1C(Cc1ccccc1)c1ccccc1 (stereo not given),-6.05
10,NC(N)=Nc1nc2ccc(Cl)cc2[nH]1,1
11,COC(=O)CCSc1ccccc1,-12
12,O=C(C(=O)c1cccc(C(=O)C(=O)c2ccccc2)c1)c1ccccc1,-10.6
13,CCCCS(=O)(=O)Nc1cccc(C(=O)O)c1,-9.1
14,CCC(CC)OC(=O)Nc1cccc2ccccc12,-9.65
15,CN(C)CCCN=C(N)N,-20.9
16,CCC(=O)N(C)C1(C#N)CCCCC1,-42.9
17,CONC(CC(=O)c1ccccc1)c1ccccc1 (stereo not given),6.95
18,Cn1ncc2c(N)nc(NCCO)nc21,4.75
19,O=C1NC(c2cccc3ccccc23)Nc2ccccc21 (stereo not given),-14.8
20,O=C1C(Cl)(Cl)C(=O)C(Cl)(Cl)C(=O)C1(Cl)Cl,24.5

row,SMILES,growth inhibition [%]
1,NC1C(O)C(N)C(O)C(O)C1O (stereo not given),20.4
2,CCOc1ccc(C(C)(CC)c2cc3c(cc2OC)OCO3)cc1 (stereo not given),-14.3
3,C/C(CCC(=O)O)=N\NC(=O)COc1ccc(Cl)cc1Cl,-0.15
4,CCCCCCCCCCCC1=c2o[nH]c2=C(c2ccccn2)C(=O)C1=O,-6.6
5,O=CC(NC(=O)N(CCF)N=O)C(O)C(O)C(O)CO (stereo not given),-4.05
6,O=C(O)c1cc(/C=C/c2ccccc2)ccc1[N+](=O)[O-],25.5
7,NNC(=S)N/N=C(\c1nc2ccc(Cl)cc2[nH]c1=O)C(O)c1cccc([N+](=O)[O-])c1 (stereo not given),27.6
8,CCN(CC)c1ccc2cc(-c3nc4ccccc4[nH]3)c(=O)oc2c1,-5.3
9,CN(C)C(=O)Nc1ccc2c(c1)OCO2,8.6
10,Oc1cc2c(cc1C(c1ccc(Cl)cc1)N1CCCCC1)OCO2 (stereo not given),-1.6
11,c1ccc2c(c1)Cc1c-2n[nH]c1-c1[nH]nc2c1Cc1ccccc1-2,8.85
12,CCOC(=O)c1c(/N=C/c2ccc(N(C)C)cc2)sc2c1CCCC2,13.8
13,Cc1csc[n+]1C/C(=N/O)c1ccc(I)cc1,-3.75
14,C(=C\C(Sc1ccccc1)c1ccccc1)/NNC1=NC(c2ccccc2)C(c2ccccc2)=NN1 (stereo not given),-8.6
15,CCOc1ccccc1NC(=O)/C=C1\NC(=O)CS1,-14.4
16,CN(C)CCCCCCNCCC#N,-27.8
17,CC(=O)OC(OC(C)=O)c1cccc2ccccc12,-9.3
18,CC(C)CCCC(C)C1CCC2C(CC(=O)O)C(C3(C)CCC(O)CC3=O)CCC2(C)C1 (stereo not given),27.1
19,N#Cc1nc(Nc2ccc([N+](=O)[O-])cc2)sc1N,33.8
20,O=C(O)COc1cc(Cl)cc(F)c1Cl,4.1
